According to PubChem BioAssay (NCI):
Compounds without any hit were thinned out: in the full panel of roughly 83,000, 20% have a hit.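 Cell lines were cultured in 96-well plates, exposed to a single compound concentration, and assessed for percent growth 48 hours later.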 A number with no mark means an inactive call. Activity calls are given as the source filed them. The calls were made as follows: active = growth percent below 10; inactive = the rest.

Tests used:
Assay in all cases: NCI-60 one-dose screen, 48 h (100 = growth as untreated, 0 = no growth, -100 = all killed)
Settings in all cases: 10 µM unless noted
NCI-H23 lung = system: NCI-H23 lung
NCI-H322M lung = system: NCI-H322M lung
HOP-62 NSCLC = system: HOP-62 NSCLC
NCI-H460 lung = system: NCI-H460 lung
HOP-92 NSCLC = system: HOP-92 NSCLC
NCI-H522 lung = system: NCI-H522 lung
A549/ATCC NSCLC = system: A549/ATCC NSCLC
786-0 renal = system: 786-0 renal
COLO 205 colon = system: COLO 205 colon
DU-145 prostate = system: DU-145 prostate
K-562 leukemia = system: K-562 leukemia
MALME-3M melanoma = system: MALME-3M melanoma
MDA-MB-231 breast = system: MDA-MB-231 breast
RXF 393 renal = system: RXF 393 renal
SF-268 CNS = system: SF-268 CNS
SF-295 CNS = system: SF-295 CNS
SF-539 CNS = system: SF-539 CNS
UACC-257 melanoma = system: UACC-257 melanoma
M14 melanoma = system: M14 melanoma
HCT-15 colon = system: HCT-15 colon

Compound | growth (NCI-H23 lung) | growth (NCI-H322M lung) | growth (HOP-62 NSCLC) | growth (NCI-H460 lung) | growth (HOP-92 NSCLC) | growth (NCI-H522 lung) | growth (A549/ATCC NSCLC) | growth (786-0 renal) | growth (COLO 205 colon) | growth (DU-145 prostate) | growth (K-562 leukemia) | growth (MALME-3M melanoma) | growth (MDA-MB-231 breast) | growth (RXF 393 renal) | growth (SF-268 CNS) | growth (SF-295 CNS) | growth (SF-539 CNS) | growth (UACC-257 melanoma) | growth (M14 melanoma) | growth (HCT-15 colon)
CCN(CCO)CCNc1ccc(C)c2sc3cc(Cl)ccc3c(=O)c12 | 59.6% | 47% | 38.5% | -75.9% (active) | 4.54% (active) | 50.2% | 24.6% | -60.1% (active) | -80.9% (active) | 16.9% | -43.6% (active) | -27.8% (active) | -42.8% (active) | 5.22% (active) | 44.6% | 12.5% | 73.1% | -49.8% (active) | -74.2% (active) | -44.9% (active)
CN1CCN(Cc2ccc(C(=O)Nc3cncc(C#Cc4cnc(N)c5ccccc45)c3)cc2C(F)(F)F)CC1 | -41.8% (active) | -31.5% (active) | -48.4% (active) | -80.8% (active) | 45.2% | -54.3% (active) | -67.8% (active) | -82.1% (active) | -50.9% (active) | -87.2% (active) | -46% (active) | -86.9% (active) | -82.2% (active) | -81.5% (active) | -69.5% (active) | -82.7% (active) | -95.9% (active) | -75% (active) | -85.2% (active) | -37.6% (active)
Cc1ccc(OCCCCCCNCCO)c(C)c1 | 19.8% | 11.1% | 10.1% | -20.9% (active) | 12.8% | -8.65% (active) | 5.92% (active) | 11.3% | 1.75% (active) | 21.5% | 6.98% (active) | -0.226% (active) | 18% | -2.46% (active) | 4.83% (active) | – | -14.7% (active) | -8.91% (active) | -0.43% (active) | 22.8%
O=c1oc2ccc(I)cc2c(=O)n1-c1ccc(Cl)cc1F | -9.99% (active) | 5.32% (active) | -3.85% (active) | 3.56% (active) | -6.61% (active) | -17.1% (active) | 6.01% (active) | 8.94% (active) | 52.1% | 19.5% | 4.68% (active) | -21.2% (active) | -12.6% (active) | 4.98% (active) | 12% | -48.1% (active) | 7.99% (active) | -15.1% (active) | 9.12% (active) | 2.13% (active)
COc1cccc(/C=C/C(=O)c2c(C)nc3ccccc3c2/C=C/c2ccccc2)c1OC | 31.2% | 45.3% | 55.2% | 2.78% (active) | 60.7% | 3.88% (active) | 30.9% | 42.4% | 56.3% | 4.24% (active) | 9.13% (active) | 69.1% | 20.9% | 15.4% | 38.8% | 46.5% | 58.8% | 46.1% | 36.3% | 5.81% (active)
CCN1C(=O)N(CC)C2C1NN=c1s/c(=C3\C(=O)N(C(C)C)c4ccccc43)c(=O)n12 (configuration not stated) | 28.8% | 52.6% | 38.7% | 5.6% (active) | 54% | -3.38% (active) | 16.5% | 30.6% | -16% (active) | 3.71% (active) | 7.46% (active) | 64.6% | 11.3% | 35.5% | 25.2% | 5.01% (active) | -13.2% (active) | 57.1% | 18.9% | 12.4%
NC1(N2SC(S)=C3CCCC=C32)CCCCC1 | 105% | 99.8% | 101% | 107% | 96.6% | 81.9% | 100% | 106% | 107% | 98.3% | 84.9% | 102% | 107% | 129% | 96.3% | 115% | 104% | 99.8% | 101% | 108%
Cc1ccc(NCCNCC(O)CO)c2c(=O)c3ccccc3sc12 (configuration not stated) | 29.6% | 25.1% | 20.3% | -66.3% (active) | -2.88% (active) | 26.6% | -2.08% (active) | 27.1% | -87.2% (active) | 11.9% | -13.4% (active) | -12.4% (active) | -15.9% (active) | 13.8% | 29.3% | 25.4% | 47.3% | 6.52% (active) | -71% (active) | -37.2% (active)
O=c1[nH]nnc2c1ncn2C1OC(CO)C(O)C1O (configuration not stated) | 63.3% | 71.1% | 66.7% | 33.1% | 35.7% | 58% | 49.7% | 54.4% | 34.4% | 26.8% | 31.5% | 57.5% | 55.2% | 80.7% | 67.6% | 20.2% | 67.2% | 65.2% | 36.2% | 66.5%
CCN(CC)c1cc(C)c2cc(NC(=O)c3cccc(OC)c3)ccc2n1 | 85% | 109% | 107% | 57.1% | 29.1% | 93.4% | 80% | 70% | 89.7% | 92.9% | 13.4% | 82.5% | 55.5% | 51.3% | 63.2% | – | 77.3% | 105% | 77.3% | 61.4%
COc1ccc(-c2nnc(COc3ccc(C(=O)/C=C/c4ccco4)cc3)o2)cc1 | 92.1% | 86.6% | 75.8% | 78.5% | 88.4% | 91.8% | 87% | 50.9% | 44.7% | 61.6% | 15.3% | 125% | 90% | 65% | 58.1% | -2.9% (active) | 55.9% | 105% | 98.8% | 68.3%
O=Nc1c(O)ccc2ccccc12.O=Nc1c(O)ccc2ccccc12.O=Nc1c([O-])ccc2ccccc12.[Fe+3] | 87% | 104% | 87.6% | 105% | 94.5% | 103% | 106% | 115% | 103% | 125% | 115% | 95.8% | 86.9% | 110% | 106% | – | 96% | 110% | 97.2% | 105%
O=S1(=O)CCN(Cc2ccccc2)CC1 | 98.4% | 110% | 96.7% | 103% | 79.5% | 104% | 104% | 95.3% | 107% | 103% | 101% | 112% | 105% | 121% | 92.2% | 97% | 95.6% | 105% | 90.3% | 92.8%
COc1ccc(Cn2cc(Cn3c(=O)c(-c4nc5ccccc5[nH]4)cc4ccccc43)nn2)c(OC)c1OC | 4.71% (active) | 18% | 9.29% (active) | 1.94% (active) | -2.19% (active) | -1.1% (active) | 9.33% (active) | -50.1% (active) | 13.5% | -59.6% (active) | 9.91% (active) | 24.6% | 1.9% (active) | -28.4% (active) | 2.39% (active) | 1.99% (active) | -28.6% (active) | 46.9% | -50.3% (active) | 11.1%
COC(=O)[C@H](NC(=O)C1(C)CCC[C@]2(C)[C@H]3C[C@H]4C(C(C)C)=C[C@]3(CC[C@@H]12)[C@@H]1C(=O)CCC(=O)[C@@H]14)C(C)C (some centres not stated) | 103% | 96.2% | 99.8% | 113% | 96.8% | 102% | 94.4% | 102% | 110% | 106% | 96.9% | 104% | 90.8% | 105% | 96.5% | 94.8% | 100% | 104% | 102% | 95.3%
